PubChem BioAssay AID463173 (ICCB-Longwood Screening Facility, Harvard Medical School, 2010)
Among all 52,000 compounds or so, about 4,300 (8.3%) were called active. The entries come from a sample that favours actives as a whole. Values without a mark were called inactive. Cut-off read from the data, not from the text of the source: active = survival mostly below about 52% (no sharp cut-off); inactive = mostly above about 56%.

System: DeltatarO mutant
Assay: growth inhibition of S. aureus wild type versus tarO mutant, primary screen, teichoic acid synthesis inhibitors, RN4220, OD600 (AID 463173)
Conditions: OD600, 18 h, active compounds read low, screened at 18.75 µg/mL (by protocol)

In order of rising survival:
1. CCCCN(CC)C(=O)c1cc2c(=O)n3ccccc3nc2n1C  50%
2. CCCCN(CC)C(=O)c1cc2c(=O)n3cccc(C)c3nc2s1  54%
3. O=C(NCC1CCN(Cc2cccc(Cl)c2)CC1)Nc1ccc(F)c(Cl)c1  55%
4. CCCN(CCC)C(=O)c1cc2c(=O)n3cccc(C)c3nc2s1  56%
5. Cc1cccn2c(=O)c3cc(C(=O)NC(C)(C)C)n(C)c3nc12  61%
6. CCCN(CCC)C(=O)c1cc2c(=O)n3cccc(C)c3nc2n1C  62%
7. CCOc1ccccc1CNC(=O)CN1C(=O)CCn2nc(-c3cn(C)c4ccccc34)cc21  66%
8. Cc1ccc(CN2CCC(CNC(=O)Nc3cccc(Cl)c3C)C2)cc1 (configuration not stated)  75%
9. CCc1ccccc1NC(=O)CSc1nnc(-c2ccc(OC)cc2)s1  80%
10. Cc1ccc(C(=O)Nc2ccc3nc(SCC(=O)N4CCCc5ccccc54)sc3c2)cc1  80%
11. CCCCc1ccc(NC(=O)c2cc3c(=O)n4ccccc4nc3s2)cc1  89%
12. CCc1ccc(-c2nn(CC(=O)NCc3ccccc3)c3c2cnc2ccc(F)cc23)cc1  92%
13. COc1ccc(Cn2ccnc2SCC(=O)Nc2ccc3c(c2)OCCO3)cc1  94%
14. CCOc1ccc(CNc2cc(C)nc3nc(-c4cccc(C)c4)nn23)cc1OC  95%
15. COc1ccc(CNC(=O)CN2C(=O)CCn3nc(-c4cn(C)c5ccccc45)cc32)cc1  96%
16. CCCCN(CC)CCCNC(=O)CN1C(=O)CSc2ccc(S(=O)(=O)N3CCOCC3)cc21  97%
17. O=C(NCC1CCN(Cc2ccccc2F)CC1)Nc1ccc(F)c(Cl)c1  100%
18. CCOC(=O)CNC(=O)c1cc2c(=O)n3cccc(C)c3nc2n1C  102%
19. Cc1ccc(CN2CCC(CNC(=O)Nc3ccccc3F)CC2)cc1  113%
20. O=C(NCc1ccc(F)cc1)c1cc2c(=O)n3ccccc3nc2s1  140%

For `CCOc1ccc(CNC(=O)CN2C(=O)CCn3nc(-c4cn(C)c5ccccc45)cc32)cc1OC`, the survival was -4% (active).
`O=C(NCC1CCN(Cc2cccc(Cl)c2)CC1)Nc1cc(Cl)ccc1Cl` was tested, and the survival was 17% (active).
In the case of `Cc1ccc(NC(=O)NCC2CCN(Cc3cccc(Cl)c3)CC2)cc1Cl`, the survival is reported as -5% (active).
`CCCCN(CC)C(=O)c1cc2c(=O)n3cccc(C)c3nc2n1C` was tested, and the survival was 56% (active).
For `CCCCN(CCCC)C(=O)c1cc2c(=O)n3cccc(C)c3nc2s1`, the survival was -13% (active).
For `CCCCN(CCCC)C(=O)c1cc2c(=O)n3ccccc3nc2s1`, the survival was 39% (active).
`Cc1cccn2c(=O)c3cc(C(=O)NC(C)C)n(C)c3nc12` was tested, and the survival was 53% (active).
